NPSR antagonist: neuropeptide S receptor (human) antagonism, cAMP | Q6W5P4 | CHO-NPSR cells, cAMP TR-FRET, antagonist mode | Potency, µM (titrated, usually from 38.3 µM), for inactives: top-dose activity change, negative = inhibition, most hits filed as inhibitors | hit rate 1% among 220,000; note: nearly all actives have a fitted effect of over 50% in size
VP16 counter: inhibits Gal4-VP16 luciferase reporter, ROR gamma counter-screen | Drosophila S2 Gal4-VP16 UAS-luciferase, luminescence, 20 h | hit rate 3.5% among 310,000 | Potency, µM (series often up to 53.6 µM), without a hit: at the highest dose activity, negative = inhibition, hits mostly inhibitors;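 note: Gal4-VP16 expression switched on by copper sulfate through the metallothionein promoter; nearly all actives have a fitted effect of over 50% in size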
RORgamma inh: inhibitors of mouse ROR gamma transcriptional activity. hit rate 5.4% among 310,000. AID 2551. Drosophila S2 Gal4-RORgamma UAS-luciferase reporter, 20 h. Potency, µM (highest dose often 53.6 µM), for inactives: at the highest dose activity change, negative = inhibition, actives largely listed as inhibitors; note: nearly all actives have a fitted effect of over 60% in size
Target sequence (P51450 whole entry, looked up, the tested form may be a part): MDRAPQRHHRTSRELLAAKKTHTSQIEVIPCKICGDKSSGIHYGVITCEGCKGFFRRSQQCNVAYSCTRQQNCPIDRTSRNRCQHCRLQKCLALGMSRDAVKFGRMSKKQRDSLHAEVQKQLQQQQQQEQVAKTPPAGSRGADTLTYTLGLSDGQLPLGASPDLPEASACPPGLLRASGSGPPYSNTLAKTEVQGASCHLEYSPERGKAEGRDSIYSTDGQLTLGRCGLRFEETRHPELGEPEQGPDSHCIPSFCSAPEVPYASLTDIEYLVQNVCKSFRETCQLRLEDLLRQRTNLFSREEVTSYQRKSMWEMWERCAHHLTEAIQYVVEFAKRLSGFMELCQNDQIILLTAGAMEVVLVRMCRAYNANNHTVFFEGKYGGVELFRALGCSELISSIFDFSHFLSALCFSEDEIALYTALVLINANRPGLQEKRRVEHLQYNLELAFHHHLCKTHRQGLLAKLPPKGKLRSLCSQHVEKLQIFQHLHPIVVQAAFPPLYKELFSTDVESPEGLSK
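In this cell-based reporter format, copper sulfate (700 uM final) drives Gal4–ROR gamma fusion expression from a metallothionein promoter in Drosophila Schneider cells; compounds preincubated 1 hr, reporter read after 20 hr at ambient temperature.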
B2AR arrestin: beta2AR (human) beta-arrestin recruitment activity. P07550. beta-arrestin recruitment to beta2AR, cell-based reporter. Potency, µM (series often up to 46.1 µM), for the others: top-dose activation, most hits filed as activators. hit rate 0.02% among 330,000. AID 492947;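 note: 0% = DMSO controls and full agonism = EC100 isoproterenol or metaproterenol; nearly all actives have a fitted effect of over 65% in size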
Active calls of the source: *; ? = inconclusive; . = no result shown; [ ] = remark or other dose. Rows were chosen to be rich in hits. Some 5.7% of all compounds tested hit in one or more screens of this group. Calls come from the whole dose curve; as a rule, active = well fitted curve in the direction sought with a large enough effect; inconclusive = small, poorly fitted or top-dose-only effect, or another doubt; inactive = no such curve, though single readings can be large; an effect the other way counts as inactive or inconclusive. Unless noted, % is set by controls: 0 for no effect and ±100 for the full control effect; potency is the fitted concentration of half-maximal effect.

SMILES | NPSR antagonist | VP16 counter | RORgamma inh | B2AR arrestin
CC(/C=C/c1ccc(N(C)C)cc1)=N\N=C(/N)SC1CC(=O)N(c2ccc(C(=O)O)cc2)C1=O (centres undefined) | -31% | 2.2µM* | 0.79µM* | 10%
C/C(CC(=O)Nc1ccc2c(c1)OCO2)=N\NC(=O)c1ccccc1N | 1% | -6% | -34% | 5%
COc1ccccc1NC(=S)NNC(=O)c1ccc(Cl)cc1Cl | -5%[46.1 µM] | ? | 13µM* | 0%
COc1ccc(CN(Cc2nc3ccccc3c(=O)[nH]2)C(=O)NC2CCCCC2)cc1 | -13%[46.1 µM] | ? | 13µM* | 0%
COCCn1c(=S)[nH]c2sc3c(c2c1=O)CCC(C)C3 (centres undefined) | . | 1.3µM* | 1.1µM* | 0%
O=C(Nc1ccc([N+](=O)[O-])cc1)C(=O)Nc1cccc(C(=O)O)c1 | 12% | 1µM* | 0.35µM* | -1%
COc1ccc(OC)c(N(CC(=O)NCC2CCCO2)S(=O)(=O)c2ccccc2)c1 (centres undefined) | . | 2% | -3% | 0%
CC(=O)OCCCN1c2ccccc2Nc2nnc(-c3ccccc3)cc21 | -24%[46.1 µM] | ? | 11µM* | 0%
NS(=O)(=O)c1ccc(NCCCn2ccnc2)c([N+](=O)[O-])c1 | . | -2% | -5% | 0%
Clc1ccccc1-c1ccc(CN2CCN(c3ccccc3)CC2)o1 | -7%[46.1 µM] | 0% | -16% | 0%
CC1(C)CC(NC(=O)c2cc(Cl)ccc2Cl)CC(C)(C)N1 | . | -8% | -1% | 0%
CC1(C)CCC(C)(C)NC(=S)N1 | 14% | ? | 8.9µM* | 0%
CCCNC(=S)Nc1ccc(Oc2ccccc2)cc1 | -9%[46.1 µM] | 11µM* | 13µM* | 0%
Oc1ccc(O)c(Cc2nc3ccccc3s2)c1 | -5% | 25µM* | 7.1µM* | 0%
C#CCn1cc(/C=N/NC(=O)c2cc3ccccc3o2)c2ccccc21 | -12% | ? | 18µM* | 2%
CCN(Cc1ccccc1)c1ccc(/C=N/NC(=S)NC(C)C)cc1 | -55% | 1.3µM* | 1.3µM* | 0%
CCOc1ccc(/C=N/Nc2ccccn2)cc1 | 3% | ? | 11µM* | 0%
O=C(CSc1nnc(-c2ccccc2Cl)o1)N1CCOCC1 | . | -7% | -20% | 0%
O=C(Nc1ccncc1NC(=O)c1cccc([N+](=O)[O-])c1)c1cccc([N+](=O)[O-])c1 | 11% | -13% | -2% | 0%
COc1ccc2[nH]cc(CCNc3ncncc3-c3ccc(C(=O)N(C)C)cc3)c2c1 | . | -4% | 14% | .
Cc1noc(C)c1-c1ccc2ncnc(NCc3ccc(C(F)(F)F)cc3)c2c1 | . | ? | 17% | .
N#CCCn1c(=O)c(CCc2ccccc2)nc2cnc(N3CCOCC3)nc21 | . | 3% | 2% | .
O=C(N/N=C/c1cccs1)c1cncc(Br)c1 | -17% | 2µM* | 1µM* | ?
COc1ccccc1C(=O)NNC(=O)c1csc(N2CCOCC2)n1 | . | . | . | 0%
Cc1noc(C)c1-c1nccc(NCc2cccs2)n1 | . | 23% | 31% | .
SMILES | NPSR antagonist | VP16 counter | RORgamma inh | B2AR arrestin
CC(C)(C)c1ccc(OCCNC(=S)Nc2ccccc2)cc1 | ? | -3% | -25% | 0%
CN(C)CCNC(=O)c1cc2c(s1)-c1ccc(Cl)cc1SC2 | . | ? | 10µM* | 0%
O=C(N/N=C/c1cn(Cc2ccccc2)c2ccccc12)c1ccncc1 | -16% | ? | 2.8µM* | 0%
CCOC(=O)C1CCCN(Cc2nc(N)nc(Nc3ccc(Cl)cc3)n2)C1 (centres undefined) | ? | ? | 13µM* | 0%
N#CCCn1cc(/C=N/N=C2\NC(=O)C(CC(=O)O)S2)c(-c2ccc(F)cc2)n1 (centres undefined) | -18% | 1% | -5% | -1%
CC(C)=CCC[C@](C)(O[C@@H]1O[C@H](CO[C@@H]2O[C@H](CO)[C@@H](O)[C@H](O)[C@H]2O)[C@@H](O)[C@H](O)[C@H]1O)C1CC[C@]2(C)C1C(=O)CC1[C@@]3(C)CC[C@H](O[C@H]4O[C@@H](CO)[C@H](O)[C@@H](O)[C@@H]4O)C(C)(C)C3CC[C@]12C (some centres undefined) | . | . | . | -1%
O=[N+]([O-])c1ccc(NNC(=S)Nc2ccc(F)cc2)cc1 | 2%[46.1 µM] | 11µM* | ? | -1%
Cc1ccc(/C=N/NC(=S)NC2CCS(=O)(=O)C2)cc1 (centres undefined) | -5%[46.1 µM] | 5µM* | 7.9µM* | 0%
CCC(C)(C)C1CCC(=NNC(=S)Nc2ccccc2)CC1 (centres undefined) | -23% | ? | 11µM* | 0%
Cc1ccc(-n2nnnc2SCn2nnc3ccccc3c2=O)c(C)c1 | ? | 7.1µM* | ? | .
C=C1C[C@@]23C[C@]1(O)CC[C@@H]2[C@]12C=C[C@@H](O)[C@](C)(C(=O)O1)[C@H]2[C@H]3C(=O)O | . | 8%[17 µM] | 2%[16.9 µM] | .
COc1ccc(C(=O)NC(=S)Nc2ccc([N+](=O)[O-])cc2C)cc1OC | -3%[46.1 µM] | ? | 16µM* | 0%
O=C(Nc1ccc(Cc2ccncc2)cc1)c1ccc(S(=O)(=O)N2CCOCC2)cc1 | -7%[46.1 µM] | 7.1µM* | -41% | 0%
CN(C)c1ccc(C(CNC(=O)c2ccc(-c3ccccc3)cc2)N2CCOCC2)cc1 (centres undefined) | . | . | . | 0%
O=C(NNC(=O)c1ccccc1O)c1ccc(Br)cc1 | . | 20µM* | 11µM* | 0%
COc1cccc(C(=O)Nc2cccc(-c3nnc(-c4ccco4)o3)c2)c1 | -25%[46.1 µM] | -23% | -2% | -1%
Cc1ccn2cc(-c3cccc([N+](=O)[O-])c3)nc2c1 | -11% | ? | 10µM* | -1%
Cc1cc2nc(/N=C(\N)NC(=O)C(C)C)nc(C)c2cc1C | -1%[7.67 µM] | -1% | -33% | 0%
COc1ccc(C(=O)N/N=C(\c2ccccc2)c2ccccn2)cc1 | -31% | 0.5µM* | 0.71µM* | 8%
Cc1c(N)cccc1Cl | . | -2% | 3% | .
C=CCNC(=S)N/N=C(\C)c1cccc(NC(C)=O)c1 | -25% | ? | 3.5µM* | ?
CCOc1ccc(Nc2nnc(SCc3nc4ccccc4c(=O)[nH]3)s2)cc1 | -25% | -1% | 11% | 1%
CC1CCC(C(C)C)C(OC(=O)Cn2c(-c3ccccc3)[n+](C)c3ccccc32)C1 (centres undefined) | ? | 6.3µM* | ? | -1%
COc1ccc(/C=N/Nc2ncc(C(F)(F)F)cc2Cl)c(OC)c1OC | -7% | 7.9µM* | 2.8µM* | 0%
COc1ccccc1C(=O)NC(CCSC)C(=O)NNC(=O)c1ccncc1 (centres undefined) | . | . | . | 0%
CCCCCCCCCCCCCCC1CO1 (centres undefined) | . | -5% | 15% | .
Cc1cc(C)c(NC(=O)CC(=O)c2ccccc2)c(Cl)c1 | . | -15% | 28% | 12%
CCOC(=O)[C@@H]1[C@H]2COc3cc(OC)ccc3[C@@H]2N2C(=O)N(c3ccccc3)C(=O)[C@]12C | . | . | . | 0%
NC(=O)c1ccsc1NC(=O)CS(=O)(=O)c1ccc(F)cc1 | . | . | . | 0%
